# Screening data as filed in PubChem BioAssay.
# Only a selection was taken, and hits are over-represented in it overall.
# Methyltransferases: Primary Screen for Target Class Profiling of Small Molecule Inhibitors of Methyltransferases; purified enzyme, MTase-Glo SAH luminescence; hits give low values; hit rate 3.9% among 25,000; AID 1745853, 2022; calls only at 40 µM; call rule not given here
#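 Each enzyme was reacted with SAM and its substrate, with compounds tested once at 40 uM; SAH formed was read by MTase-Glo luminescence.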
# Calls only; – = inactive; + = active, no number.
SMILES,Methyltransferases
Nc1cccc(-c2cc3c(Oc4cccc(O)c4)ncnc3[nH]2)c1,+
COc1cccc(CNC(=O)c2ccc3c(=O)nc4c(-c5cccc(C)c5)n[nH]n4c3c2)c1,–
Cc1cccc(CSc2nnc3n(C)c(=O)c4ccc(C(=O)NC5CCCCC5)cc4n23)c1,–
Cc1coc2c1C(=O)C(=O)c1c-2ccc2c1CCCC2(C)C,+
CN(CCO)C[C@@H]1CN(C(=O)CCc2nc3ccc(F)cc3[nH]2)C[C@@H]1CO,–
COc1ccc(Nc2nc3c(S(=O)(=O)c4ccc(F)cc4)nnn3c3ccccc23)c(OC)c1,–
O=C(CNC(=O)c1cccc(C(F)(F)F)c1)N[C@@H]1CCN(Cc2ccc(Cl)cc2)C1,–
CC(C)OCCCn1c(=O)c2ccccc2n2c(=O)n(Cc3ccccc3Cl)nc12,–
CCc1ccc(NC(=O)CSc2nnc3[nH]c(=O)c(C(C)(C)C)nn23)cc1,–
COC(=O)/C=C/c1ccc(O[C@@H]2O[C@H](CO)[C@@H](O)[C@H](O)[C@H]2O)cc1,–
Cc1ccc(CN2C(=O)c3ccc(-c4ccco4)n3CC2(C)C(=O)NC2CCCCC2)cc1 (configuration not stated),–
Cc1cc(-c2cc(OC(=O)c3ccccc3)ccc2Cl)cc2nnc(Nc3ccc(OCCN4CCCC4)cc3)nc12,–
COc1ccc(-c2cc3n(n2)CC(C)(C(=O)NCc2ccccc2OC)N(Cc2ccc(F)cc2)C3=O)cc1 (configuration not stated),–
COc1cc(/C=C/C(=O)OC[C@H]2O[C@@](CO)(O[C@H]3O[C@H](CO)[C@@H](O)[C@H](O)[C@H]3O)[C@@H](OC(=O)/C=C/c3ccc(O)c(OC)c3)[C@@H]2O)ccc1O,+
CC(C)OCCCNC(=O)C1c2c(n(C)c3ccccc23)SCC(=O)N1Cc1cccs1 (configuration not stated),–
Cc1ccc(C)c(C(=O)Cn2nc3n(CCC(C)C)c(=O)c4ccc(C(=O)NC(C)C)cc4n3c2=O)c1,–
COc1ccc(C2Oc3c(OC)cc(CCCO)cc3C2COC2OC(CO)C(O)C(O)C2O)cc1OC (configuration not stated),–
COc1c(Nc2ncc(Cl)c(N[C@H]3[C@@H](C(N)=O)[C@@H]4C=C[C@H]3C4)n2)ccc2c1CC[C@@H](N1CCOCC1)CC2,–
CCCC1c2ccc(C)n2CCN1C(=O)Nc1cc(C)cc(C)c1 (configuration not stated),–
CC(C)(O)/C=C1/C(=O)C(C)(C)C(=O)C(C)(C)C1(O)O[C@@H]1O[C@H](COC(=O)c2cc(O)c(O)c(O)c2)[C@@H](O)[C@H](O)[C@H]1O (some centres not stated),+
COc1ccc2c(c1)OCC(C(=O)NCc1noc(-c3ccco3)n1)C2 (configuration not stated),–
CCn1cc(-c2ccnc3[nH]c(-c4cccc(CN(C)C)c4)cc23)c(-c2ccc(NC(=O)N(C)C)cc2)n1,+
CCC(C)NC(=O)Cn1nc2n(Cc3ccc(C)cc3)c(=O)c3ccc(C(=O)NC(C)C)cc3n2c1=O (configuration not stated),–
COc1ccc(OC)c(S(=O)(=O)N2CCCC(Cn3c(C)cnc3C3CC3)C2)c1 (configuration not stated),–
O=C(c1ccc(Cl)cc1)N1CCN(c2ccnc3cc(Cl)ccc23)CC1,+
SMILES,Methyltransferases
CC(C)n1nc(OC(C)(C)C(=O)Nc2ccccn2)c2cc(CN3CCOCC3)ccc21,–
c1ccc(CN2CCn3c4c(c5ccccc53)CCCC42)cc1 (configuration not stated),–
COc1ccc(CNC(=O)CCn2ccc3cc(S(=O)(=O)N4CCCCC4)ccc32)cc1OC,–
Cn1c2c(c3ccccc31)C(C(=O)NCc1ccccc1)N(Cc1ccccc1Cl)C(=O)CS2 (configuration not stated),–
O=c1ccc2ccc(O)c(O)c2o1,–
COc1ccc(CCN2C(=O)c3cc4occc4n3CC2(C)C(=O)NC2CCC(C)CC2)cc1OC (configuration not stated),–
COCCn1c(CN(C)Cc2sccc2C)cnc1S(=O)(=O)CC1CCCCC1,–
CCC(C)NC(=O)c1ccc2c(=O)n(C(C)C)c3nn(Cc4ccc(C)cc4)c(=O)n3c2c1 (configuration not stated),–
Cc1cc2c(cc3n2CC(C)(C(=O)NC2CCCCC2)N(Cc2ccccc2Cl)C3=O)o1 (configuration not stated),–
C/C=C(\C)C(=O)O[C@H]1C=CC(=O)O[C@H]1/C=C/[C@@H](O)[C@H](C)O,–
CCc1c(Cl)c(O)c(Cl)c(O)c1C(=O)O[C@H]1[C@H](O)[C@H](OC)[C@H](OC/C2=C\C=C\C[C@H](O)/C(C)=C\[C@H](CC)[C@@H](O[C@@H]3OC(C)(C)[C@@H](OC(=O)C(C)C)[C@H](O)[C@@H]3O)/C(C)=C/C(C)=C/C[C@@H]([C@@H](C)O)OC2=O)O[C@@H]1C,+
CCCC1c2cccn2CCN1C(=O)Nc1cccc(OC)c1 (configuration not stated),–
CC1(C)CC[C@]2(C(=O)O)CC[C@]3(C)C(=CCC4[C@@]5(C)C[C@@H](O)[C@H](O)C(C)(C)C5CC[C@]43C)[C@@H]2[C@@H]1O (some centres not stated),–
Cc1ccc(Cn2c(=O)c3ccccc3n3c(SCC(=O)NC(C)C)nnc23)cc1,–
O=C(NC1CCCC1)c1ccc2c(c1)n(Cc1cccc(F)c1)c(=O)c1ccnn12,–
